Assay results as given in PubChem BioAssay (EPA / NIEHS).
The source made the active and inactive calls. The calls were made as follows: active = hit-call score of the fitted dose curve at least 0.9, where 1 is the maximum; inactive = score below 0.9.

Assays:
[1] = read-out: catalase (CAT), CAT (gene 847); assay: LTEA_HepaRG_CAT: Life Technologies and Expression Analysis (LTEA) Assay for catalase (CAT) using HepaRG (AID 2283452); conditions: mRNA level, 48 h; actives raise or lower the signal
Procedure, shortened: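 HepaRG cells in serum-free induction medium, 0.5% DMSO vehicle, exposed 48 h in duplicate over 8 half-log concentrations from 100 uM. CAT mRNA measured by qRT-PCR, normalized to ACTB, GAPDH, POLR2A; bidirectional fit versus DMSO.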

[2] = read-out: flavin-containing dimethylaniline monooxygenases 3 (FMO3), FMO3 (gene 2328); assay: LTEA_HepaRG_FMO3: Life Technologies and Expression Analysis (LTEA) Assay for flavin-containing dimethylaniline monooxygenases 3 (FMO3) using HepaRG (AID 2283453); conditions: mRNA level, 48 h; actives raise or lower the signal
Procedure, shortened: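 Differentiated HepaRG cells in serum-free induction medium, exposed 48 h in duplicate to 8 half-log concentrations up to 100 uM in 0.5% DMSO. FMO3 mRNA by qRT-PCR, normalized to ACTB, GAPDH, POLR2A; bidirectional fit vs DMSO.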

[3] = read-out: Cytochrome P450 (CYP1A1), CYP1A1 (gene 1543); assay: LTEA_HepaRG_CYP1A1: Life Technologies and Expression Analysis (LTEA) Assay for Cytochrome P450 (CYP1A1) using HepaRG (AID 2283454); conditions: mRNA level, 48 h; actives raise or lower the signal
Procedure, shortened: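 CYP1A1 transcript levels measured by Fluidigm qRT-PCR against three housekeeping genes, 48 h after chemical dosing of human HepaRG cells (highest concentration 100 uM, half-log steps, 0.5% DMSO vehicle). Gain or loss of signal fitted relative to DMSO.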

[4] = read-out: CFLAR gene, CFLAR (gene 8837); assay: LTEA_HepaRG_CFLAR: Life Technologies and Expression Analysis (LTEA) Assay for CFLAR gene using HepaRG (AID 2283455); conditions: mRNA level, 48 h; actives raise or lower the signal
Procedure, shortened: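 Differentiated HepaRG cells in serum-free induction medium were exposed 48 h in duplicate to eight half-log concentrations up to 100 uM in 0.5% DMSO; mRNA measured by TaqMan qRT-PCR, normalized to ACTB, GAPDH, POLR2A; bidirectional fitting versus DMSO.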

[5] = read-out: Forkhead box O1 (FOXO1), FOXO1 (gene 2308); assay: LTEA_HepaRG_FOXO1: Life Technologies and Expression Analysis (LTEA) Assay for Forkhead box O1 (FOXO1) using HepaRG (AID 2283456); conditions: mRNA level, 48 h; actives raise or lower the signal
Procedure, shortened: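 Differentiated HepaRG cells, in serum-free induction medium with 0.5% DMSO, exposed 48 h in duplicate to 8-point half-log series from 100 uM. FOXO1 mRNA measured by TaqMan qRT-PCR, normalized to ACTB, GAPDH, POLR2A; bidirectional fit versus DMSO.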

[6] = read-out: growth arrest and DNA damage 45 (GADD45A), GADD45A (gene 1647); assay: LTEA_HepaRG_GADD45A: Life Technologies and Expression Analysis (LTEA) Assay for growth arrest and DNA damage 45 (GADD45A) using HepaRG (AID 2283458); conditions: mRNA level, 48 h; actives raise or lower the signal
Procedure, shortened: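 Differentiated HepaRG cells exposed 48 h in serum-free induction medium to 8 concentrations, top 100 uM in half-log steps, 0.5% DMSO. GADD45A mRNA quantified by qRT-PCR, normalized to ACTB, GAPDH and POLR2A; bidirectional fit versus DMSO.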

[7] = read-out: Forkhead box O3 (FOXO3), FOXO3 (gene 2309); assay: LTEA_HepaRG_FOXO3: Life Technologies and Expression Analysis (LTEA) Assay for Forkhead box O3 (FOXO3) using HepaRG (AID 2283459); conditions: mRNA level, 48 h; actives raise or lower the signal
Procedure, shortened: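 Differentiated human HepaRG cells, 48 h post-plating, exposed in duplicate for 48 h in serum-free induction medium; 8-point half-log series from 100 uM in 0.5% DMSO. FOXO3 mRNA by TaqMan qRT-PCR, normalized to ACTB/GAPDH/POLR2A; bidirectional fit versus DMSO.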

[8] = read-out: ABC Transporter (ABCB1), ABCB1 (gene 5243); assay: LTEA_HepaRG_ABCB1: Life Technologies and Expression Analysis (LTEA) Assay for ABC Transporter (ABCB1) using HepaRG (AID 2283460); conditions: mRNA level, 48 h; actives raise or lower the signal
Procedure, shortened: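 HepaRG cells exposed in duplicate for 48 h in serum-free induction medium to eight half-log concentrations up to 100 uM in 0.5% DMSO. ABCB1 mRNA quantified by qRT-PCR, normalised to ACTB, GAPDH and POLR2A; fitted bidirectionally versus DMSO.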

[9] = read-out: growth arrest and DNA damage 45 (GADD45B), GADD45B (gene 4616); assay: LTEA_HepaRG_GADD45B: Life Technologies and Expression Analysis (LTEA) Assay for growth arrest and DNA damage 45 (GADD45B) using HepaRG (AID 2283461); conditions: mRNA level, 48 h; actives raise or lower the signal
Procedure, shortened: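 Transcript level quantified by Fluidigm TaqMan qRT-PCR with three housekeeping genes for normalization, analyzed for up- or down-regulation against 0.5% DMSO. HepaRG cultures dosed 48 h at eight half-log concentrations up to 100 uM, duplicates.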

[10] = read-out: ABC Transporter (ABCC3), ABCC3 (gene 8714); assay: LTEA_HepaRG_ABCC3: Life Technologies and Expression Analysis (LTEA) Assay for ABC Transporter (ABCC3) using HepaRG (AID 2283462); conditions: mRNA level, 48 h; actives raise or lower the signal
Procedure, shortened: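 Transcript level by TaqMan qRT-PCR, normalised to three housekeeping genes, fitted in both directions relative to vehicle. Chemicals tested in duplicate at eight half-log concentrations up to 100 uM for 48 h on HepaRG cells (0.5% DMSO).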

[11] = read-out: ABC Transporter (ABCB11), ABCB11 (gene 8647); assay: LTEA_HepaRG_ABCB11: Life Technologies and Expression Analysis (LTEA) Assay for ABC Transporter (ABCB11) using HepaRG (AID 2283463); conditions: mRNA level, 48 h; actives raise or lower the signal
Procedure, shortened: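 Differentiated human HepaRG cells in serum-free induction medium, dosed in duplicate for 48 h. Eight-point half-log series from 100 uM in 0.5% DMSO; ABCB11 mRNA by qRT-PCR, normalized to ACTB, GAPDH, POLR2A, fitted bidirectionally versus DMSO.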

[12] = read-out: ABC Transporter (ABCC2), ABCC2 (gene 1244); assay: LTEA_HepaRG_ABCC2: Life Technologies and Expression Analysis (LTEA) Assay for ABC Transporter (ABCC2) using HepaRG (AID 2283464); conditions: mRNA level, 48 h; actives raise or lower the signal
Procedure, shortened: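 Endpoint is ABCC2 transcript level from qRT-PCR, normalized to three housekeeping genes and fitted bidirectionally relative to DMSO. Human HepaRG cells received test chemical for 48 h at up to 100 uM (8 points, half-log steps, 0.5% DMSO), duplicate wells.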

[13] = read-out: Broad substrate specificity ATP-binding cassette transporter ABCG2 (Homo sapiens) (UniProt Q9UNQ0); assay: LTEA_HepaRG_ABCG2: Life Technologies and Expression Analysis (LTEA) Assay for ABC Transporter (ABCG2) using HepaRG (AID 2283465); conditions: mRNA level, 48 h; actives raise or lower the signal
Procedure, shortened: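 Differentiated HepaRG cells were exposed for 48 h in serum-free induction medium to 8 half-log concentrations, top 100 uM, in 0.5% DMSO. ABCG2 mRNA was measured by qRT-PCR, normalized to ACTB, GAPDH and POLR2A, with bidirectional fitting versus DMSO.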

[14] = read-out: ATP-citrate lyase (ACLY), ACLY (gene 47); assay: LTEA_HepaRG_ACLY: Life Technologies and Expression Analysis (LTEA) Assay for ATP-citrate lyase (ACLY) using HepaRG (AID 2283466); conditions: mRNA level, 48 h; actives raise or lower the signal
Procedure, shortened: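 Differentiated HepaRG cells exposed 48 h in serum-free induction medium to eight half-log concentrations up to 100 uM in 0.5% DMSO, duplicates. Transcript measured by Fluidigm TaqMan qRT-PCR, normalized to ACTB, GAPDH, POLR2A; bidirectional fit versus DMSO.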

[15] = read-out: Peroxisomal acyl-coenzyme A oxidase 1 (ACOX1) gene, ACOX1 (gene 51); assay: LTEA_HepaRG_ACOX1: Life Technologies and Expression Analysis (LTEA) Assay for Peroxisomal acyl-coenzyme A oxidase 1 (ACOX1) gene using HepaRG (AID 2283467); conditions: mRNA level, 48 h; actives raise or lower the signal
Procedure, shortened: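 HepaRG cells, plated 48 h then switched to serum-free induction medium, were exposed in duplicate for 48 h to 8-point half-log concentrations up to 100 uM in 0.5% DMSO. ACOX1 mRNA was measured by qRT-PCR, normalized to ACTB/GAPDH/POLR2A, and fitted bidirectionally versus DMSO.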

[16] = read-out: Alkaline Phosphatase, Placental (ALPP) gene, ALPP (gene 250); assay: LTEA_HepaRG_ALPP: Life Technologies and Expression Analysis (LTEA) Assay for Alkaline Phosphatase, Placental (ALPP) gene using HepaRG (AID 2283468); conditions: mRNA level, 48 h; actives raise or lower the signal
Procedure, shortened: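 ALPP transcript level, measured by qRT-PCR and normalized to three housekeeping genes (ACTB, GAPDH, POLR2A), after 48 h dosing of differentiated HepaRG in serum-free induction medium. Top concentration 100 uM with half-log dilutions (8 points, 0.5% DMSO, duplicates); bidirectional fitting relative to DMSO.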

[17] = read-out: Bcl-2 (BAD) gene, BAD (gene 572); assay: LTEA_HepaRG_BAD: Life Technologies and Expression Analysis (LTEA) Assay for Bcl-2 (BAD) gene using HepaRG (AID 2283469); conditions: mRNA level, 48 h; actives raise or lower the signal
Procedure, shortened: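 Differentiated HepaRG cells were exposed in duplicate in 0.5% DMSO for 48 h to eight-point half-log concentrations up to 100 uM. BAD mRNA was measured by Fluidigm TaqMan qRT-PCR, normalized to ACTB, GAPDH and POLR2A, and fitted bidirectionally against DMSO.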

[18] = read-out: Bcl-2 (BAX) gene, BAX (gene 581); assay: LTEA_HepaRG_BAX: Life Technologies and Expression Analysis (LTEA) Assay for Bcl-2 (BAX) gene using HepaRG (AID 2283470); conditions: mRNA level, 48 h; actives raise or lower the signal
Procedure, shortened: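 Differentiated HepaRG cells exposed 48 h in serum-free induction medium, eight half-log concentrations from 100 uM, in duplicate, 0.5% DMSO vehicle. BAX mRNA by TaqMan qRT-PCR, normalised to ACTB, GAPDH and POLR2A.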

[19] = read-out: adenosine kinase (ADK) gene, ADK (gene 132); assay: LTEA_HepaRG_ADK: Life Technologies and Expression Analysis (LTEA) Assay for adenosine kinase (ADK) gene using HepaRG (AID 2283471); conditions: mRNA level, 48 h; actives raise or lower the signal
Procedure, shortened: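 Read-out is ADK transcript level measured by qRT-PCR and normalised to three housekeeping genes. Cells are human HepaRG, dosed for 48 h at up to 100 uM in 0.5% DMSO. Gain or loss of signal is fitted against DMSO controls.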

[20] = CEETOX_H295R_TESTO: CeeTox H295R High-throughput Steroidogenesis Assay for Testosterone (TESTO) (AID 2283457); conditions: actives raise or lower the signal
Procedure, shortened: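 Testosterone secreted into the medium over 48 h by H295R cells (maximum passage 10) was quantified by LC-MS/MS after MTBE extraction. Fitted in both directions against DMSO, with concentrations diluted until MTT viability was ≥70%.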

Measured: AC50

Chain of Broad substrate specificity ATP-binding cassette transporter ABCG2 (Homo sapiens) (Q9UNQ0 whole entry, looked up): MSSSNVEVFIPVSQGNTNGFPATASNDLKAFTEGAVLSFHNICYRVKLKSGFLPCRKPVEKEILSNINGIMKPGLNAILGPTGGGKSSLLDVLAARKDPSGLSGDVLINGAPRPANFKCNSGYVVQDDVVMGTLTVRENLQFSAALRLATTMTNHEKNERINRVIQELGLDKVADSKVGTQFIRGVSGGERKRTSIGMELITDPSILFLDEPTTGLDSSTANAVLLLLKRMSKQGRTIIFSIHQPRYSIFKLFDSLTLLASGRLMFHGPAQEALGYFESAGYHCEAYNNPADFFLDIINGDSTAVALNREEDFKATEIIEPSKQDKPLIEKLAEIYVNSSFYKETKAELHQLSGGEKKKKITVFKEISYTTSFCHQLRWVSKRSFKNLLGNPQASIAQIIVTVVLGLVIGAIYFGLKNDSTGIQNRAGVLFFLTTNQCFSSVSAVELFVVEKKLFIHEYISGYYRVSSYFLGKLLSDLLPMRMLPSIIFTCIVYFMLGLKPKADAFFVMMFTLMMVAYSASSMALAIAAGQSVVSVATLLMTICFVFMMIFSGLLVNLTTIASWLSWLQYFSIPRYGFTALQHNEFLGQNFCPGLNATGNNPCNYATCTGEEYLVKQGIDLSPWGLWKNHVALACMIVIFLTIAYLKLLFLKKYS

COc1cc(C=O)cc2c1[C@H](COC(N)=O)[C@]1(OC(C)=O)ON2C[C@H]2[C@@H]1N2C(C)=O
inactive: [4] | [12] | [13] | [14] | [16] | [18]
active: [1] 0.412 µM | [2] 76.5 µM | [3] 4.09 µM | [5] 3.75 µM | [6] 0.579 µM | [7] 3.8 µM | [8] 24.3 µM | [9] 92.3 µM | [10] 9.99 µM | [11] 0.38 µM | [15] 94.2 µM | [17] 89.3 µM | [19] 24.6 µM

COC(=O)Nc1nc2ccccc2[nH]1
active: [3] 24.7 µM
inactive: [1] | [2] | [4] | [5] | [6] | [7] | [8] | [9] | [10] | [11] | [12] | [13] | [14] | [15] | [16] | [17] | [18] | [19]

O=C(Nc1ccccc1)c1ccccc1I
inactive: [1] | [4] | [5] | [20] | [6] | [8] | [10] | [12] | [14] | [15] | [16] | [17] | [18] | [19]
active: [2] 50 µM | [3] 27.7 µM | [7] 14.6 µM | [9] 17.1 µM | [11] 23.3 µM | [13] 11.7 µM

O=C(O)C1C2CCC(O2)C1C(=O)O (stereo unspecified)
inactive: [1] | [4] | [5] | [6] | [8] | [9] | [10] | [12] | [14] | [15] | [17] | [18] | [19]
active: [2] 56.4 µM | [3] 82.6 µM | [7] 37.4 µM | [11] 77.9 µM | [13] 14.2 µM | [16] 20.1 µM

CNC(=O)Oc1cccc2c1OC(C)(C)C2
inactive: [1] | [2] | [4] | [5] | [20] | [7] | [8] | [10] | [12] | [13] | [14] | [15] | [16] | [17] | [18] | [19]
active: [3] 50 µM | [6] 0.0409 µM | [9] 50 µM | [11] 28.4 µM

COP(=S)(OC)SCN1C(=O)c2ccccc2C1=O
inactive: [1] | [2] | [4] | [5] | [6] | [7] | [8] | [9] | [10] | [11] | [12] | [13] | [14] | [15] | [16] | [17] | [18] | [19]
active: [3] 30.9 µM
